Our source for the cell viability values is the supplement of paper PMC10600219.

Each structure is given as a SMILES string. Counter-ions that a name gives are not always drawn. Whole data set: some 2,800 compounds, median “cell viability relative to vehicle” near 0.98, cut for the lowest 2% near 0.45. This is one part of a sample in which the lowest values are shown more often than they occur.

The experiment relates to NCI-H2228 alectinib-DTP. The experiment in a line: cell viability relative to vehicle (fraction of vehicle); NCI-H2228 is an ALK-positive lung cancer line and DTP means drug-tolerant persister; higher = less growth inhibition. Particulars: 100 nM; treatment time 6 days. In short, it runs like this: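 Values give cell viability as a fraction of vehicle-treated cells. Parental and drug-tolerant persister NCI-H2228 cells (persisters made with 1000 nM of a targeted drug for 13 days) were exposed in 384-well plates to the 3114-agent TargetMol anti-cancer compound library at 100 nM, with DMSO as vehicle. ATP was then read after 6 days by the CellTiter-Glo 3D Cell Viability Assay.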
In turn, `CC(C)C[C@H](NC(=O)[C@@H](O)[C@H](N)Cc1ccccc1)C(=O)O` [Bestatin hydrochloride] displayed a cell viability of 1.12.

`CC(C)C[C@H](NC(=O)[C@H](Cc1ccccc1)NC(=O)c1cnccn1)B(O)O` [Bortezomib] displayed a cell viability of 0.145.

As to `CNC(=O)[C@H](Cc1ccccc1)NC(=O)[C@H](CC(C)C)[C@H](CSc1cccs1)C(=O)NO` [Batimastat], the cell viability was 1.15.

As for `CC(C)C[C@H](NC(=O)[C@@H](O)[C@H](N)Cc1ccccc1)C(=O)O` [Ubenimex], the cell viability worked out at 1.05.

Turning to `CC(C)C[C@H](NC(=O)[C@@H](NC(=O)c1cccc(-c2ccccc2)n1)[C@@H](C)O)B(O)O` [Delanzomib], the cell viability is 0.301.

As to `CC(C(=O)Nc1cccc(/N=C/c2c(O)ccc3ccccc23)c1)c1ccccc1` (stereo not drawn) [Salermide], the cell viability turned out to be 0.89.

`O=C(Nc1ccc(C(O)(C(F)(F)F)C(F)(F)F)cc1)c1ccccc1Cl` yielded a cell viability of 0.929.

As for `Cn1cc(-c2cnn3c(N)c(Br)c([C@H]4CCCNC4)nc23)cn1`, the cell viability was 0.907.

Compound `C/C(=C1/C(=O)Nc2ccc(NC(N)=O)cc21)c1ccc[nH]1` came in with a cell viability of 1.02.

Consider `CSc1cccc(Nc2ncc3cc(-c4c(Cl)cccc4Cl)c(=O)n(C)c3n2)c1`, for which the cell viability was 0.665.

Turning to `CCN(CC)CCOc1ccc(Nc2nc(-c3ccccc3NC(=O)CCN3CCN(C)CC3)nc3ccccc23)cc1`, the cell viability was 1.16.

As for `CCN(CC)CCOc1ccc(Nc2ncc3cc(-c4c(Cl)cccc4Cl)c(=O)n(C)c3n2)cc1`, the cell viability amounted to 0.445.

`N#Cc1cc2cc(CN3CCC(Nc4ncnc5sc(CC(F)(F)F)cc45)CC3)ccc2[nH]1` registered a cell viability of 1.04.

In the case of `COc1ccc(-c2nc(-c3cc(C(F)(F)F)cc(C(F)(F)F)c3)n(Cc3ccc(C(N)=O)cc3)c2-c2ccc(OC)cc2)cc1` [Apoptozole], the cell viability is 0.817.

In turn, `COc1cc2c(Oc3ccc(NC(=O)C4(C(=O)Nc5ccc(F)cc5)CC4)cc3F)ccnc2cc1OCCCN1CCOCC1` [Foretinib] returned a cell viability of 0.882.

Compound `COc1c(OCCCN2CCOCC2)ccc2c1N=C(NC(=O)c1cnc(N)nc1)N1CCN=C21` [Copanlisib] showed a cell viability of 0.38.

In the case of `COc1cc2ncnc(Nc3ccc(F)c(Cl)c3)c2cc1OCCCN1CCOCC1` [Gefitinib], the cell viability came out at 0.881.

Regarding `Cc1cc(C)c(S(=O)(=O)N(CCc2cccc(Br)c2)Cc2ccc(-c3cccc(S(C)(=O)=O)c3)cc2)c(C)c1`, the cell viability amounted to 1.12.

Turning to `N#C/C(=C/c1ccc(O)c(O)c1)C(=O)N1CCc2ccccc21` [Tyrphostin AG 528], the cell viability is 1.03.

Compound `COc1ccc2c3n(c(=NC(=O)c4cccnc4)nc2c1OC)CCN3` yielded a cell viability of 0.447.

Compound `COc1ccc(C=C(C#N)c2cccnc2)cc1OC` gave a cell viability of 0.956.

As to `CCc1nc2c(C)cc(N3CCN(CC(=O)N4CC(O)C4)CC3)cn2c1N(C)c1nc(-c2ccc(F)cc2)c(C#N)s1`, the cell viability came out at 1.02.

On to `CNS(=O)(=O)c1ccccc1Nc1nc(Nc2ccc(N3CCN(C)CC3)cc2OC)ncc1Cl` [ALK inhibitor 2], for which the cell viability stood at 1.

The compound `COc1cc(N2CCC(N3CCN(C)CC3)CC2)ccc1Nc1ncc(Cl)c(Nc2ccccc2S(=O)(=O)C(C)C)n1` had a cell viability of 0.942.

`CN1CCN(Cc2ccc(Nc3ncc(Cl)c(Nc4ccccc4S(=O)(=O)N(C)C)n3)cc2)CC1` yielded a cell viability of 0.122.

The compound `CC/C(=C(/c1ccc(O)cc1)c1ccc(OCCNC)cc1)c1ccccc1` [Endoxifen E-isomer hydrochloride] returned a cell viability of 1.12.

For the compound `CN1C(N)=N[C@](C)(c2cc(NC(=O)c3ccc(F)cn3)ccc2F)CS1(=O)=O` [Verubecestat], the cell viability was 0.969.

`Cn1cc(CNCC2CCN(c3ncc(C(=O)NO)cn3)CC2)c2ccccc21` [Quisinostat]: the cell viability was found to be 0.358.

`CN1CCc2c(c3ccccc3n2Cc2ccc(C(=O)NO)cc2)C1` [Tubastatin A HCl] showed a cell viability of 0.892.

`Cn1cc(C[C@@H](N)C(=O)O)c2ccccc21` [Indoximod] gave a cell viability of 1.14.

Compound `CC(=O)OCC1=CO[C@@H](OC(=O)CC(C)C)[C@H]2C1=C[C@H](OC(=O)CC(C)(C)OC(C)=O)[C@]21CO1` [Acevaltrate] had a cell viability of 1.13.

The compound `Cc1cc([N+](=O)[O-])c(NS(=O)(=O)c2cccc(C(=O)O)c2)cc1-c1cccnc1` [Alofanib] displayed a cell viability of 0.978.

`O=P(O)(O)O[C@H]1[C@H](OP(=O)(O)O)[C@@H](OP(=O)(O)O)[C@H](OP(=O)(O)O)[C@@H](OP(=O)(O)O)[C@H]1OP(=O)(O)O` [Phytic acid] displayed a cell viability of 1.13.

In turn, `CN(C)C1CCN(C(=O)c2ccc(NC(=O)Nc3ccc(-c4nc(N5CCOCC5)nc(N5CCOCC5)n4)cc3)cc2)CC1` [Gedatolisib] showed a cell viability of 0.385.

As to `CCNC(=O)Nc1ccc(-c2nc(N3CCOC[C@@H]3C)c3c(n2)C(C)(C)S(=O)(=O)C3)cc1`, the cell viability amounted to 0.508.

The compound `COC(=O)Nc1ccc(-c2nc(N3CCOCC3)c3cnn(C4CCN(C(=O)OC)CC4)c3n2)cc1` displayed a cell viability of 0.855.

As to `O=C(Nc1ncc([N+](=O)[O-])s1)c1ccccc1O` [Tizoxanide], the cell viability was 0.88.

Take `COC(=O)C[C@](O)(CCCC(C)(C)O)C(=O)O[C@@H]1C(OC)=C[C@]23CCCN2CCc2cc4c(cc2[C@H]13)OCO4` [Homoharringtonine]: the cell viability is 0.2.

As to `O=C(O)COc1ccc(Br)cc1/C=C1\SC(=S)N(Cc2cccnc2)C1=O` [Skp2 Inhibitor C1], the cell viability was 1.08.

As to `CC(C)=CCc1cc2c(cc1O)O[C@H](c1ccc(O)cc1)CC2=O` [Bavachin], the cell viability is 1.01.

On to `CC(C)(C)c1cc(NC(=O)Nc2ccc(Oc3ccnc4[nH]c(=O)cnc34)cc2F)n(-c2ccccc2)n1`, for which the cell viability was determined as 1.12.

In turn, `Nc1cc(F)ccc1NC(=O)c1ccc(CNC(=O)/C=C/c2cccnc2)cc1` [Chidamide] had a cell viability of 0.775.

Compound `O=C(/C=C/c1cccnc1)NCCCCC1CCN(C(=O)c2ccccc2)CC1` displayed a cell viability of 0.452.

With `Nc1ccc(/C=C/C(=O)NCc2cc3cc(-c4ccc(C(=O)N5CCC(F)(F)CC5)cc4)cc(-c4ccc(F)cc4)c3o2)cn1`, the cell viability stood at 1.25.

With `c1ccc(-c2oc3ncnc(NC[C@@H]4CCCO4)c3c2-c2ccccc2)cc1`, the cell viability was 1.06.

Consider `COC1=CC(=O)c2ccccc2C1=O` [2-Methoxynaphthoquinone], for which the cell viability was found to be 1.06.

Compound `COc1cccc(-c2cc(F)ccc2[C@H]2Cc3nc(N)nc(C)c3C(=O)N2)n1` yielded a cell viability of 0.502.

With `COc1ccc(-c2cc3c(C)nc(N)nc3n([C@H]3CC[C@H](OCCO)CC3)c2=O)cn1`, the cell viability amounted to 0.398.

In turn, `CCn1c(=O)c(-c2cc[nH]n2)cc2c(C)nc(N)nc21` [Voxtalisib] returned a cell viability of 0.86.

Regarding `CCCCCCCCCC(=O)CC(O)S(=O)(=O)O` (stereo not drawn) [Sodium houttuyfonate], the cell viability was 1.08.

`CC(=O)OC(C)(C)CCC(=O)[C@](C)(O)[C@H]1[C@H](O)C[C@@]2(C)[C@@H]3CC=C4[C@@H](C[C@H](O)[C@@H](O)C4(C)C)[C@]3(C)C(=O)C[C@]12C` [Cucurbitacin IIA] registered a cell viability of 1.07.

As to `Oc1ccc(C(c2c[nH]c3ccccc23)c2c[nH]c3ccccc23)cc1`, the cell viability worked out at 1.08.

In turn, `C[C@@H]1O[C@@H](O[C@@H]2[C@H](O)[C@@H](O)[C@H](O[C@H]3CC[C@@]4(C)C(CC[C@]5(C)C4C=C[C@]46OC[C@@]7(CCC(C)(C)CC74)[C@@H](O)C[C@]65C)C3(C)C)O[C@@H]2CO[C@@H]2O[C@H](CO)[C@@H](O)[C@H](O)[C@H]2O)[C@H](O)[C@H](O)[C@H]1O` (stereo partly drawn) [Saikosaponin C] registered a cell viability of 0.993.

As to `COc1ccc(CC(=O)NC(/N=C(\NC#N)Nc2cccc3ncccc23)C(C)(C)C)cc1OC` (stereo not drawn), the cell viability turned out to be 0.985.

The compound `Cc1ccc(NC(=S)NNc2c([N+](=O)[O-])cc(C(F)(F)F)cc2[N+](=O)[O-])cc1Cl` gave a cell viability of 0.982.

`COc1ccc(CCC(=O)O)cc1OC` [3,4-Dimethoxyhydrocinnamic acid] gave a cell viability of 0.856.

With `N=C(NCCCCCCNC(=N)NC(=N)Nc1ccc(Cl)cc1)NC(=N)Nc1ccc(Cl)cc1` [Chlorhexidine hydrochloride], the cell viability was 1.02.

`N#CN=C(NCCCCCCOc1ccc(Cl)cc1)Nc1ccncc1` yielded a cell viability of 0.165.

`N=C(NCCCCCCNC(=N)NC(=N)Nc1ccc(Cl)cc1)NC(=N)Nc1ccc(Cl)cc1` [Chlorhexidine] came in with a cell viability of 1.17.

As for `C[C@@H]1CC[C@]2(C(=O)O)CC[C@]3(C)C(=CC[C@@H]4[C@@]5(C)CC[C@H](O)[C@@](C)(CO)[C@@H]5CC[C@]43C)[C@@H]2[C@]1(C)O` [Rutundic acid], the cell viability was 1.02.

The compound `CCN(CC)CC(O)CNc1ccc(NCC2CO2)c2c1C(=O)c1ccccc1C2=O` (stereo not drawn) showed a cell viability of 0.831.

Compound `O=C(NCCCn1ccnc1)c1cc(-c2ccco2)on1` registered a cell viability of 1.03.

`C[C@H](CC(=O)C[C@@H](C)[C@H]1C[C@H](O)[C@@]2(C)C3=C(C(=O)C[C@]12C)[C@@]1(C)CCC(=O)C(C)(C)[C@@H]1C[C@@H]3O)C(=O)O` [Ganoderic acid A] returned a cell viability of 1.03.

`CNC(=O)Nc1cc(Oc2cncc(C)c2)c(-c2ccc(OCC(C)(C)O)nc2)cn1` came in with a cell viability of 0.91.

Compound `COc1cc2cc(Oc3ccc4ccc(=O)oc4c3)c(=O)oc2cc1O` [Daphnoretin] came in with a cell viability of 1.11.

As to `COCC[n+]1c2c(n(Cc3cnccn3)c1C)C(=O)c1ccccc1C2=O`, the cell viability is 0.0756.

Turning to `CC(C)(NS(=O)(=O)c1ccc2c(Cl)cnc(N=C(N)N)c2c1)C(=O)O`, the cell viability stood at 1.04.

Compound `CCC(=O)N1CCOc2c(cc(-c3ccc(OC)c(OC)c3)cc2OC[C@H]2CCCN(C)C2)C1` [I-CBP112 hydrochloride] came in with a cell viability of 0.963.

`Cc1cc(N2C[C@@H](C)N[C@@H](C)C2)ncc1-c1ccc(-c2nc3c(ccn3C)c(=O)[nH]2)cc1`: the cell viability came to 0.757.

`C[C@H](NC(=O)CNC(=O)c1cccc(Cl)c1)c1ccccc1` showed a cell viability of 0.957.

Consider `CC(C)C[C@H](NC(=O)CNC(=O)c1cc(Cl)ccc1Cl)B(O)O` [Ixazomib], for which the cell viability came to 0.28.

For the compound `CC(C)C[C@H](NC(=O)CNC(=O)c1cc(Cl)ccc1Cl)B1OC(=O)C(CC(=O)O)(CC(=O)O)O1`, the cell viability stood at 0.342.

Turning to `CCCC(C)NC(=O)c1ccc(Cl)c(Cl)c1` (stereo not drawn), the cell viability was 1.07.
